Measurements taken from PubChem BioAssay (Tox21).
Where “and” joins values, the source holds several entries; their conditions need not be identical. Identical values can stand only once. Inconclusive results are not listed. A structure can be active in one record and inactive in another. Calls of active or inactive are those of the source. Unless noted, calls follow the shape of the dose curve; as a rule, active = well fitted curve in the direction sought with a large enough effect in the repeat runs; inconclusive = weak or mixed curves; inactive = no such curve, though single readings can be large; an effect the other way counts as inactive or inconclusive.

Legend:
[1] = Caspase-3/7 induction in CHO-K1 cells by small molecules, qHTS cell viability counter screen (AID 1346979); also: nearly all actives have a fitted effect of over 35% in size; also: potency is read from the fitted curve at half-maximal effect
Procedure, shortened: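 Cytotoxicity counter screen: CellTiter-Fluor added to compound-treated wild-type CHO-K1 cells at 16 h (37C, 5% CO2), fluorescence measured 1 h later; same wells as caspase-3/7 measurement.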

[2] = Caspase-3/7 induction in CHO-K1 cells by small molecules, qHTS assay (AID 1346980); also: nearly all actives have a fitted effect of over 15% in size
Procedure, shortened: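 Wild-type CHO-K1 cells exposed to compounds for 17hr at 37 C, 5% CO2. Caspase-3/7 activity then measured by Caspase-Glo 3/7 luminescence after 30min at room temperature.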

[3] = Caspase-3/7 induction in HepG2 cells by small molecules, qHTS cell viability counter screen (AID 1346981); also: nearly all actives have a fitted effect of over 30% in size; also: potency is read from the fitted curve at half-maximal effect
Procedure, shortened: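 Wild-type HepG2 cells (2,000/well) were allowed to settle for 5 hr at 37 C, 5% CO2, then dosed with compounds in DMSO by pin transfer. After 16 hr at 37 C, CellTiter-Fluor was added and fluorescence read 1 hr later.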

[4] = target: Nuclear receptor subfamily 1 group I member 2 (Homo sapiens) (UniProt O75469); experiment: Human pregnane X receptor (PXR) small molecule agonists, qHTS assay (AID 1346982); also: nearly all actives have a fitted effect of over 35% in size; also: potency is read from the fitted curve at half-maximal effect
Procedure, shortened: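 PXR-Luc HepG2 cells (CYP3A4 promoter-driven luciferase) were seeded in medium with 5% charcoal-stripped FBS, left 5 hr at 37 C, then exposed to compounds in DMSO for 24 hr. Luminescence was read after ONE-Glo addition.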

[5] = target: Acetylcholinesterase (Homo sapiens) (UniProt P22303); experiment: Acetylcholinesterase (AChE) small molecule antagonists: enzyme-based qHTS assay (AID 1347397; calls by dose curve; also: nearly all actives have a fitted effect of over 55% in size); details: Potency: AChE enzyme activity inhibition
Procedure, shortened: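 Recombinant human AChE (50 mU/mL) preincubated with compound 30 min at room temperature; acetylthiocholine plus DTNB then added, and thiocholine formation read colorimetrically after 10 min at room temperature. DMSO served as vehicle control.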

[6] = target: Acetylcholinesterase (Homo sapiens) (UniProt P22303); experiment: Acetylcholinesterase (AChE) small molecule antagonists: fluorescence cell-based qHTS assay (AID 1347398; calls by dose curve; also: nearly all actives have a fitted effect of over 50% in size; also: potency is read from the fitted curve at half-maximal effect); details: Potency: AChE activity
Procedure, shortened: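 SH-SY5Y cells (2000/well), attached overnight, incubated with compound 30 min at 37 C. Acetylthiocholine plus Thiolite Green then added for 40 min at room temperature. Thiocholine fluorescence (Ex/Em 490/520 nm) reports cellular AChE activity.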

[7] = target: Acetylcholinesterase (Homo sapiens) (UniProt P22303); experiment: Acetylcholinesterase (AChE) small molecule antagonists: enzyme-based qHTS assay with human liver microsomes (AID 1347399; calls by dose curve; also: nearly all actives have a fitted effect of over 60% in size); details: Potency: qHTS inhibition
Procedure, shortened: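 Recombinant human AChE (50 mU/mL in the enzyme mix) and human liver microsomes (0.25 mg/mL final) were preincubated with compound and NADPH (0.25 mg/mL final) for 30 min at 37 C. Acetylthiocholine/DTNB was then added; thiocholine was read colorimetrically after 10 min at room temperature.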

[8] = target: Cytochrome P450 2D6 (Homo sapiens) (UniProt P10635); experiment: Cytochrome P450 Family 2 Subfamily D Member 6 (CYP2D6) small molecule antagonists: luciferase reporter qHTS assay (AID 1671196); also: nearly all actives have a fitted effect of over 50% in size; also: potency is read from the fitted curve at half-maximal effect
Procedure, shortened: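 CYP2D6 enzyme–substrate mix was held with compound for 10 min at room temperature, then NADPH regeneration solution was added and the reaction ran 1 h at room temperature. Luciferin product was detected by luminescence after 20 min with detection reagent.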

[9] = target: Cytochrome P450 2C19 (Homo sapiens) (UniProt P33261); experiment: Cytochrome P450 Family 2 Subfamily C Member 19 (CYP2C19) small molecule antagonists: luciferase reporter qHTS assay (AID 1671197); also: nearly all actives have a fitted effect of over 65% in size; also: potency is read from the fitted curve at half-maximal effect
Procedure, shortened: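 Enzyme-substrate mix with proluciferin substrate (P450-Glo CYP2C19 system) preincubated with compounds 10 min at room temperature; NADPH regeneration solution added, 37C for 1 h; detection reagent stops reaction, luminescence read after 20 min. Ketoconazole positive control.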

[10] = target: Cytochrome P450 2C9 (Homo sapiens) (UniProt P11712); experiment: Cytochrome P450 Family 2 Subfamily C Member 9 (CYP2C9) small molecule antagonists: luciferase reporter qHTS assay (AID 1671198); also: nearly all actives have a fitted effect of over 50% in size; also: potency is read from the fitted curve at half-maximal effect
Procedure, shortened: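 P450-Glo proluciferin substrate with CYP2C9 enzyme; 10 min RT preincubation, then NADPH regeneration 1 h at 37C; luciferin detection reagent 20 min RT, luminescence in relative luminescence units.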

[11] = target: Voltage-gated inwardly rectifying potassium channel KCNH2 (Homo sapiens) (UniProt Q12809); experiment: Human Ether-a-go-go-Related Gene (hERG) channel small molecule antagonists: fluorescence cell-based qHTS assay (AID 1671200); also: nearly all actives have a fitted effect of over 50% in size; also: potency is read from the fitted curve at half-maximal effect
Procedure, shortened: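 Thallium flux as potassium surrogate: FluxOR II dye loaded 1 h at room temperature into hERG-expressing U2OS cells, then stimulus buffer added after 10 min. Kinetic 480 nm excitation/540 nm emission read, 2 min.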

[12] = target: Cytochrome P450 3A4 (Homo sapiens) (UniProt P08684); experiment: Cytochrome P450 Family 3 Subfamily A Member 4 (CYP3A4) small molecule antagonists: luciferase reporter qHTS assay (AID 1671201); also: nearly all actives have a fitted effect of over 50% in size; also: potency is read from the fitted curve at half-maximal effect
Procedure, shortened: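 Recombinant human CYP3A4 converts a proluciferin substrate to luciferin over 1 h at room temperature after NADPH regeneration solution is added (compound preincubated 10 min); detection reagent stops reaction, luminescence read 20 min later as relative units.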

[13] = target: Acetylcholinesterase (Homo sapiens) (UniProt P22303); experiment: Acetylcholinesterase (AChE) small molecule antagonists: colormetric cell-based qHTS assay (AID 1347395; calls by dose curve; also: nearly all actives have a fitted effect of over 30% in size; also: potency is read from the fitted curve at half-maximal effect)
Procedure, shortened: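 Colorimetric readout: DTNB quantifies thiocholine from acetylthiocholine hydrolysed by endogenous AChE of SH-SY5Y cells (2,000/well, plated overnight). Compound pretreatment 30 min, substrate incubation 90 min, both 37 C.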

[14] = Caspase-3/7 induction in HepG2 cells by small molecules, qHTS assay (AID 1346978); also: nearly all actives have a fitted effect of over 15% in size
Procedure, shortened: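 Wild-type HepG2 cells, 2,000/well, settled 5 hr at 37 C and 5% CO2, then compound-treated for 17 hr; caspase-3/7 activity read by luminescent Caspase-Glo 3/7 after 30 min at room temperature.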

[15] = target: Nuclear receptor subfamily 1 group I member 2 (Rattus norvegicus) (UniProt Q9R1A7); experiment: Rat pregnane X receptor (rPXR) activation by small molecules, qHTS assay (AID 1346983); details: rPXR luciferase reporter cells, One-Glo luminescence, 24 h; max activation: stronger effect = higher value; also: nearly all actives have a fitted effect of over 20% in size
Procedure, shortened: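 Cell-based rPXR activation assay: rPXR cells, 2,000 per well, rested 5hr at 37 C, then exposed to compounds in DMSO for 24 hr at 37 C. Luciferase activity read by One-Glo luminescence after 30 min at room temperature.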

[16] = target: Nuclear receptor subfamily 1 group I member 2 (Homo sapiens) (UniProt O75469); experiment: CYP3A4 induction through human pregnane X receptor (PXR) by small molecules, qHTS assay (AID 1346984); also: nearly all actives have a fitted effect of over 40% in size
Procedure, shortened: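 DPX-2 cells (HepG2 co-transfected with PXR and CYP3A4 promoter-luciferase) treated with compounds 24 h at 37C; luciferin-IPA CYP3A4 substrate 3uM final added for 3 h, then One-Glo; luminescence read. qHTS format.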

[17] = target: Nuclear receptor subfamily 1 group I member 2 (Homo sapiens) (UniProt O75469); experiment: Human pregnane X receptor (PXR) activation by small molecules, qHTS assay (AID 1346985); also: nearly all actives have a fitted effect of over 40% in size
Procedure, shortened: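 DPX-2 cells (HepG2 co-transfected with a PXR response element and a CYP3A4-promoter luciferase construct) were seeded at 2,000 per well, rested 5 hr at 37C, then exposed to DMSO-dissolved compounds for 24 hr. Activation was read as luciferase luminescence.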

[18] = target: Cytochrome P450 1A2 (Homo sapiens) (UniProt P05177); experiment: Cytochrome P450 Family 1 Subfamily A Member 2 (CYP1A2) small molecule antagonists: luciferase reporter qHTS assay (AID 1671199); also: nearly all actives have a fitted effect of over 50% in size; also: potency is read from the fitted curve at half-maximal effect
Procedure, shortened: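 Human CYP1A2 activity measured with a P450-Glo proluciferin substrate; compounds in DMSO preincubated 10 min at room temperature with enzyme-substrate mix, then NADPH regeneration system added for 1 h. Luciferin detection reagent, 20 min, luminescence read.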
% is scaled to controls: 0 for no effect and ±100 for the full control effect.

Chain of Cytochrome P450 2C19 (Homo sapiens) (P33261 whole entry, looked up): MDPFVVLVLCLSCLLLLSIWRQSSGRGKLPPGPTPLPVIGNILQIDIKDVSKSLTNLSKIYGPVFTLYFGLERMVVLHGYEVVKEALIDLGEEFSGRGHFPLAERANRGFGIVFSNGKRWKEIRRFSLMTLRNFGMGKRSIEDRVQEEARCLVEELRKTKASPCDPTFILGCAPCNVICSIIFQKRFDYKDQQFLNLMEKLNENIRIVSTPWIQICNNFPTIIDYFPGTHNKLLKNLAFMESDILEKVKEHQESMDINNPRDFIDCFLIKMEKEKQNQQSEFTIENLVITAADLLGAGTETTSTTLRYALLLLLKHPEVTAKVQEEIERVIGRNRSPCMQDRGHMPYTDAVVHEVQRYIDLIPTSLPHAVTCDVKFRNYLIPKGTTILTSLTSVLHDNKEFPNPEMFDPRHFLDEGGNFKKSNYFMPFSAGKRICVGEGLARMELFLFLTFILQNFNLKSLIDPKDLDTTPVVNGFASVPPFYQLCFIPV
Chain of Nuclear receptor subfamily 1 group I member 2 (Homo sapiens) (O75469 whole entry, looked up): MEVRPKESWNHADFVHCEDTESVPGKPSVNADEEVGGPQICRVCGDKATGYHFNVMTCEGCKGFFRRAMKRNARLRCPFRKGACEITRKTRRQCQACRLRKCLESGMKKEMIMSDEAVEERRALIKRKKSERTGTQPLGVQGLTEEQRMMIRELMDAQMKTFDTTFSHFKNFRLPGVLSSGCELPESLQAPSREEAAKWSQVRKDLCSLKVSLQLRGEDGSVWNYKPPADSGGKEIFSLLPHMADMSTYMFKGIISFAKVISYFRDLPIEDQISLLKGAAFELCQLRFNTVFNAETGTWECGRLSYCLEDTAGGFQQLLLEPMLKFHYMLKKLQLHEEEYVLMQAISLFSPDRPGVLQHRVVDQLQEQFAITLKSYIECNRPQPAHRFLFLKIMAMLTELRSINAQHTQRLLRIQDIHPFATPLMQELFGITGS
Chain of Cytochrome P450 1A2 (Homo sapiens) (P05177 whole entry, looked up): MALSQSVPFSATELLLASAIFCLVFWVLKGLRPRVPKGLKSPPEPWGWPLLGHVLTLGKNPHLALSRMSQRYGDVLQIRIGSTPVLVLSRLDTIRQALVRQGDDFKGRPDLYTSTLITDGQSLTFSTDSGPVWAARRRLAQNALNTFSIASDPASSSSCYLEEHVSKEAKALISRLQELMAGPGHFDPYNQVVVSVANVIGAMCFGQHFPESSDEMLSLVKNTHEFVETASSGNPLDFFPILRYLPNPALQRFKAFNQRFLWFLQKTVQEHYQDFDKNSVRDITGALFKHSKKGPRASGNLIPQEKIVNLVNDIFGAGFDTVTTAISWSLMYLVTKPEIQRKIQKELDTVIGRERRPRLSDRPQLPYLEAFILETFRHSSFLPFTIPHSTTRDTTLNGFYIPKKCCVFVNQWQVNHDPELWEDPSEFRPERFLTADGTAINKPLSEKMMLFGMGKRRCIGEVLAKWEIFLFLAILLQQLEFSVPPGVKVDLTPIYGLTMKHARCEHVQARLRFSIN
Chain of Voltage-gated inwardly rectifying potassium channel KCNH2 (Homo sapiens) (Q12809 whole entry, looked up): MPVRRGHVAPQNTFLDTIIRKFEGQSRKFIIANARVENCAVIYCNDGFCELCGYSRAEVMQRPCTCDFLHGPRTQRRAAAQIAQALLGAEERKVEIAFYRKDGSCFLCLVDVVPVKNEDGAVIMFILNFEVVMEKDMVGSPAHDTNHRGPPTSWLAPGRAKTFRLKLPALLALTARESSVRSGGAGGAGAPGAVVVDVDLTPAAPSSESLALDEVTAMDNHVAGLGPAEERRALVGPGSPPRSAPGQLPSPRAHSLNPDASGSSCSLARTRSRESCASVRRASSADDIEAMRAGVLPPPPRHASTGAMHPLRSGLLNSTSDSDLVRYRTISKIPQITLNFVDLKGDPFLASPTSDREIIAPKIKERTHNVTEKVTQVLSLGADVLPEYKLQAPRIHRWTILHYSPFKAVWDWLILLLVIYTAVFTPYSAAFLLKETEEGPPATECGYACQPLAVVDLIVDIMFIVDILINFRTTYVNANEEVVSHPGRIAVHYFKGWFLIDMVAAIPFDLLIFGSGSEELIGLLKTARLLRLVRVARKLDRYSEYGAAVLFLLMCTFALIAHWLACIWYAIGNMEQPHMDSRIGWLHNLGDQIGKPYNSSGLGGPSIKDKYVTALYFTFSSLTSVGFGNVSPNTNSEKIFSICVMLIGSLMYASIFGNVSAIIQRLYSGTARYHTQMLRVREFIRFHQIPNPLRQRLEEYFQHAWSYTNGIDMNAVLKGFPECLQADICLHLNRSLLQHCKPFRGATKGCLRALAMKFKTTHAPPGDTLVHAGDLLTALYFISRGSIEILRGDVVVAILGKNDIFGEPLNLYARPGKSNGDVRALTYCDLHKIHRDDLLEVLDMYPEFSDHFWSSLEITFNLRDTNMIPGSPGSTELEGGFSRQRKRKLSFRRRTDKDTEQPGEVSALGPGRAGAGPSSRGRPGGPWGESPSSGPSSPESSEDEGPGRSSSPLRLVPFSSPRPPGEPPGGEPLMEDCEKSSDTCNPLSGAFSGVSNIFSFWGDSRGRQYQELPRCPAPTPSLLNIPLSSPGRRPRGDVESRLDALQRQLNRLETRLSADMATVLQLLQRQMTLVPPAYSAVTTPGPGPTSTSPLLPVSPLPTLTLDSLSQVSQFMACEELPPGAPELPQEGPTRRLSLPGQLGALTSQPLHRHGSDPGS
Chain of Cytochrome P450 3A4 (Homo sapiens) (P08684 whole entry, looked up): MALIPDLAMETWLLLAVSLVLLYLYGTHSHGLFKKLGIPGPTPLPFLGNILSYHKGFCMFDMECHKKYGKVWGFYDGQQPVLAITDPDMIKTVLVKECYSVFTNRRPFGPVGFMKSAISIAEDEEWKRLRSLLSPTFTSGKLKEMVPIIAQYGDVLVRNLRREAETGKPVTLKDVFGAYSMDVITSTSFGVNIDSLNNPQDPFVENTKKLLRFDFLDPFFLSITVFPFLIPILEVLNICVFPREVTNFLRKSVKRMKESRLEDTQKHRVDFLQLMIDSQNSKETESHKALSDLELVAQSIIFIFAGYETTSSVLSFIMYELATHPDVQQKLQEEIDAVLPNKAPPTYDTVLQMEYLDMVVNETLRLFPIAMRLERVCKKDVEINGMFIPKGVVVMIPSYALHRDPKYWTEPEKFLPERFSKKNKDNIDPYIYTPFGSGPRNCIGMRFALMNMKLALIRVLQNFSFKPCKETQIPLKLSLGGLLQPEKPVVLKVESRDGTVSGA
Chain of Cytochrome P450 2D6 (Homo sapiens) (P10635 whole entry, looked up): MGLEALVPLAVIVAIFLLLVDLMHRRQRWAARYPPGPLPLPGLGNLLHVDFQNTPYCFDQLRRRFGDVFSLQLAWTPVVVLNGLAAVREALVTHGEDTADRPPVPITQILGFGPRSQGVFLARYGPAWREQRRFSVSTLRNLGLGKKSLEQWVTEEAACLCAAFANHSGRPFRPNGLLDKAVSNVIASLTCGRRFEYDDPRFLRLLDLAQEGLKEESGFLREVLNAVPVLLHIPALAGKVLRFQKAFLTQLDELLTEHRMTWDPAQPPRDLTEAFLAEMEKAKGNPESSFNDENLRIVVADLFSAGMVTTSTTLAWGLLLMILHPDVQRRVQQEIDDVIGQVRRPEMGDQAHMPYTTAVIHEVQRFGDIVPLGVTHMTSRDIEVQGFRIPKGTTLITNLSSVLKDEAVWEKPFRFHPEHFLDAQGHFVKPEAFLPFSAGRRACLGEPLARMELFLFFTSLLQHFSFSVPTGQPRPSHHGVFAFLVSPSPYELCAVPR
Chain of Acetylcholinesterase (Homo sapiens) (P22303 whole entry, looked up): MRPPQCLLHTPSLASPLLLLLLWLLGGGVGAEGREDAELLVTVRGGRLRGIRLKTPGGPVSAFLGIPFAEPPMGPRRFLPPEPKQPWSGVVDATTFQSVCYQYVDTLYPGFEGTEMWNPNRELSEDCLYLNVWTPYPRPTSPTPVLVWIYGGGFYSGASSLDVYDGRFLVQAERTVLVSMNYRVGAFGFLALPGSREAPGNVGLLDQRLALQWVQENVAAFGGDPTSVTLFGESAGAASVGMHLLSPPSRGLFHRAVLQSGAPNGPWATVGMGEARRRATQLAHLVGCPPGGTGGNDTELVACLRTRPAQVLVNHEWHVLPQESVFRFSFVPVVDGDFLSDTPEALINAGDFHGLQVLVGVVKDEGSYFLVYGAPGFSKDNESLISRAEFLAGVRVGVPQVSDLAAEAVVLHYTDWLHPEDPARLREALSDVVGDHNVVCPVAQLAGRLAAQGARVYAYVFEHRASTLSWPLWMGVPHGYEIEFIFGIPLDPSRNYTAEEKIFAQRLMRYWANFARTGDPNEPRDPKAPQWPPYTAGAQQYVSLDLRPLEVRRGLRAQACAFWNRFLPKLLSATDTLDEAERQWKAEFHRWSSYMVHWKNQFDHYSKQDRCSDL
Chain of Cytochrome P450 2C9 (Homo sapiens) (P11712 whole entry, looked up): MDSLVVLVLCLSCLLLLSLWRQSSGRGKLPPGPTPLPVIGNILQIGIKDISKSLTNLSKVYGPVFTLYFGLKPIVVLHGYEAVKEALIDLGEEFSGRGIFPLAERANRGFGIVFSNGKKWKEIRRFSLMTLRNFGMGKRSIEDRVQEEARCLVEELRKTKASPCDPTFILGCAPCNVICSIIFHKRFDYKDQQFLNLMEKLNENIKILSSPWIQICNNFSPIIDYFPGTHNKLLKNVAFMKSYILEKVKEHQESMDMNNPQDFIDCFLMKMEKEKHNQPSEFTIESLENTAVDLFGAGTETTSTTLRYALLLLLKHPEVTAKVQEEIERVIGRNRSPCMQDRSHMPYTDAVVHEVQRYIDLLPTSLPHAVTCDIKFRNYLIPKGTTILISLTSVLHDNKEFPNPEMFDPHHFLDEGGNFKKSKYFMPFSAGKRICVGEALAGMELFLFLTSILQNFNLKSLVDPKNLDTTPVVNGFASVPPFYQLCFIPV

CC(C)C1CCC(Cc2ccc(Cl)cc2)C1(O)Cn1cncn1 (stereo unspecified)
active: Potency [1] 30.3 µM | Potency [3] 60.5 µM | Potency [4] 21.5 µM | Potency [8] 22.2 µM | Potency [9] 0.353 µM | Potency [10] 0.789 µM | Potency [11] 34.3 µM | Potency [12] 0.0498 µM
inactive: Potency [2] | Potency [5] | Potency [6] | Potency [7]

FC(Cl)(Cl)Cl
inactive: Potency [1] | Potency [2] | Potency [3] | Potency [4] | Potency [13] | Potency [5] | Potency [6] | Potency [7] | Potency [8] | Potency [10] | Potency [11] | Potency [12]

CC(=O)O[C@H]1CC[C@@]2(C)C(=CC[C@@H]3[C@@H]2CC[C@]2(C)C(=O)CC[C@@H]32)C1
active: Potency [4] 54.5 µM | Potency [9] 31.7 µM | Potency [10] 31.7 µM | Potency [11] 49 µM
inactive: Potency [14] | Potency [3] | max activation [15] -1.42% | Potency [16] | Potency [17] | Potency [6] | Potency [7] | Potency [8] | Potency [18] | Potency [12]

CS(=O)(=O)c1ccc(C(=O)C2C(=O)CCCC2=O)c([N+](=O)[O-])c1
inactive: Potency [14] | Potency [2] | Potency [7] | Potency [11] | Potency [12]
active: Potency [13] 27.2 µM | Potency [9] 72.3 µM | Potency [10] 31.4 µM | Potency [18] 50.3 µM

CC(=O)c1ccc(-c2ccccc2)cc1
inactive: Potency [1] | Potency [2] | Potency [3] | Potency [13] | Potency [5] | Potency [6] | Potency [7] | Potency [8] | Potency [11] | Potency [12]
active: Potency [4] 48.6 µM | Potency [9] 31.7 µM | Potency [10] 15.9 µM

O=C1c2ccccc2C(=O)C1C(=O)C(c1ccccc1)c1ccc(Cl)cc1 (stereo unspecified)
inactive: Potency [2] | Potency [13] | Potency [5] | Potency [6] | Potency [7] | Potency [11] | Potency [12]
active: Potency [1] 15.4 µM | Potency [3] 30.6 µM | Potency [4] 19.3 µM | Potency [9] 17.8 µM | Potency [18] 20 µM

N#CNC#N
inactive: Potency [1] | Potency [2] | Potency [3] | Potency [4] | Potency [13] | Potency [5] | Potency [6] | Potency [7] | Potency [8] | Potency [9] | Potency [10] | Potency [11] | Potency [12]

Oc1c(Br)c(Br)c(Br)c(Br)c1Br
active: Potency [4] 61.5 µM | Potency [10] 35.8 µM | Potency [18] 56.8 µM
inactive: Potency [14] | Potency [13] | Potency [5] | Potency [6] | Potency [7] | Potency [8] | Potency [9] | Potency [11] | Potency [12]

O=[N+]([O-])c1cc(Cl)ccc1Cl
inactive: Potency [14] | Potency [3] | Potency [4] | Potency [13] | Potency [5] | Potency [6] | Potency [7] | Potency [8] | Potency [9] | Potency [10] | Potency [11] | Potency [12]

Clc1ccc(C(c2ccccc2Cl)C(Cl)(Cl)Cl)cc1 (stereo unspecified)
active: Potency [9] 637 nM and 234 nM | Potency [10] 22.6 µM and 10.4 µM
inactive: Potency [14] | Potency [3] | Potency [13] | Potency [6] | Potency [7] | Potency [8] | Potency [18] | Potency [12]
34.6 µM (active) and inactive: Potency [4]

Nc1ccccc1C(=O)OC/C=C/c1ccccc1
inactive: Potency [14] | Potency [3] | Potency [13] | Potency [6] | Potency [7]
active: Potency [4] 21.7 µM

CC(=O)/C=C/c1ccc2c(c1)OCO2
active: Potency [4] 61.4 µM | Potency [8] 25.3 µM | Potency [9] 14.2 µM | Potency [10] 8.01 µM | Potency [18] 0.226 µM
inactive: Potency [14] | Potency [2] | Potency [5] | Potency [7] | Potency [11]

CC(C)(O)c1cnn2c(-c3ccc(F)c(-c4c(F)cccc4C#N)c3)cnc2n1
inactive: Potency [14] | Potency [2] | Potency [5] | Potency [7] | Potency [11]
active: Potency [4] 2.43 µM | Potency [6] 28.3 µM | Potency [9] 8.94 µM | Potency [10] 1.26 µM | Potency [12] 35.6 µM

COc1ccc(/C(=C/C(=O)N2CCOCC2)c2ccc(Cl)cc2)cc1OC
inactive: Potency [1] | Potency [2] | Potency [3] | Potency [13] | Potency [5] | Potency [6] | Potency [7] | Potency [8] | Potency [18]
active: Potency [4] 15.4 µM | Potency [9] 56.4 µM | Potency [10] 31.7 µM | Potency [11] 12.3 µM | Potency [12] 3.17 µM

Oc1c(Cl)c(Cl)cc(Cl)c1Cl
inactive: Potency [14] | Potency [3] | Potency [13] | Potency [5] | Potency [6] | Potency [7] | Potency [8] | Potency [9] | Potency [11] | Potency [12]
active: Potency [10] 21.8 µM

O=[N+]([O-])c1ccc2ccc3cccc4ccc1c2c34
inactive: Potency [2] | Potency [5] | Potency [6] | Potency [7] | Potency [9] | Potency [10] | Potency [11] | Potency [12]
active: Potency [1] 43.2 µM | Potency [3] 27.3 µM | Potency [4] 21.7 µM | Potency [8] 31.7 µM | Potency [18] 0.224 µM

O=C(O)C1C2CCC(O2)C1C(=O)O (stereo unspecified)
inactive: Potency [2] | Potency [3] | Potency [4] | Potency [13] | Potency [5] | Potency [6] | Potency [7] | Potency [8] | Potency [10] | Potency [11]
36 µM (active) and inactive: Potency [9]
active: Potency [1] 55.1 µM and 44.5 µM
